Source: PubChem BioAssay AID1259343 (VanderVen Lab, College of Veterinary Medicine, Cornell …, 2017)
Out of some 6,200 compounds screened, about 2,900 (47%) were called active. The set was probably picked from earlier hits. Some of the results follow. A number with no mark means an inactive call. Rule as the data show it: active = inhibition above about 50%; inactive = the rest.

Experiment: Mycobacterium tuberculosis growth inhibition, primary screen (AID 1259343)
Conditions: inhibition: at 10 µM, stronger effect = higher value; outcome: 10 uM

Row | SMILES | inhibition
1 | O=C1/C(=C/c2csnn2)CCOc2cc(Br)ccc21 | 32.8%
2 | CC(C)CCNC(=O)Cc1csc(SCc2ccc(Cl)cc2)n1 | 68.8% (active)
3 | CCOc1ccc(NC(=O)C(C)Sc2nc(N)cc(N)n2)cc1 (stereo not given) | 86% (active)
4 | COC(=O)C(C)Sc1ncnc2c1nnn2-c1ccc(F)cc1 (stereo not given) | 76.7% (active)
5 | Cc1ccc(-n2nnc(C(=O)OCc3ccccc3C)c2C)cc1 | 93.8% (active)
6 | CC(NC(=O)Nc1cccnc1N1CCCC1)c1ccn(C)c1 (stereo not given) | -18.1%
7 | COc1ccc(C(=O)N2CCCC(C(=O)c3ccc(-c4ccccc4)c(F)c3)C2)o1 (stereo not given) | inactive
8 | CC1CCC(NC(=O)COc2ccccc2Br)CC1 (stereo not given) | 42.5%
9 | CCOC(=O)N1CCN(C(=O)c2cc(COc3ccc(C)c(C)c3)on2)CC1 | 74.9% (active)
10 | c1ccc(-c2nnc(NC3CCCCC3)s2)cc1 | 28.9%
11 | c1ccc(-c2cnnc(N3CCCCCCC3)n2)cc1 | 48.8%
12 | O=C(CCCCl)Nc1nc(-c2ccc(F)cc2)cs1 | 12.9%
13 | CC(C)NC(=S)NN=Cc1cccs1 | 100% (active)
14 | CCC(=O)Nc1c(-c2cc(C)cc(C)c2)nc2cc(C)ccn12 | 5.69%
15 | Cc1c(Cl)cccc1Nc1ccccc1C(=O)O | 101% (active)
16 | CCOc1ccc(NC(=O)N2CCC(Cc3ccc4c(c3)OCO4)CC2)cc1 | 64% (active)
17 | CC(Sc1n[nH]c(-c2ccc(Cl)cc2)n1)C(=O)NCc1ccco1 (stereo not given) | 42%
18 | Cc1cc(NC(=O)c2ccco2)n(-c2nc(C)c(C)c(=O)[nH]2)n1 | 100% (active)
19 | COC(=O)C1CCN(C(=O)COc2ccc3ccccc3c2Br)CC1 | -1.48%
20 | CCN=c1scc(-c2ccc(Br)cc2)n1/N=C1\C(=O)N(C)c2ccccc21 | 20.4%
21 | O=C(Nc1ccc(Oc2ccccc2F)cc1)C1CCN(C(=O)CCc2ccccc2)CC1 | 90.6% (active)
22 | Cc1cccc(-c2nc(C)c(Cc3ccccc3)c(N3CCNCC3)n2)c1 | 101% (active)
23 | O=c1c(Oc2ccc(Cl)cc2)coc2cc(O)ccc12 | 33.2%
24 | CN(C)C(=O)CSc1ncnc2sc3c(c12)CCCC3 | 85.3% (active)
25 | CCCc1cc(NCC2CCCO2)n2nc(C)c(-c3ccccc3)c2n1 (stereo not given) | 39.6%
26 | Oc1ccc(C=NNc2ncnc3scc(-c4ccccc4)c23)c(O)c1 | 12.7%
27 | COc1ccccc1Cn1c(C(=O)N2CCN(C(=O)C(Cl)c3ccccc3)C(C)C2)cc2ccsc21 (stereo not given) | 35.9%
28 | CN(C)C(=O)C1(CNC(=O)Nc2ccc(F)c(C(F)(F)F)c2)CCCC1 | 4.66%
29 | COc1ccc(Oc2ccc(CNCc3ccc(C)s3)cn2)cc1 | 78.2% (active)
30 | O=C(O)COc1ccc2cc(Br)ccc2c1 | 78.5% (active)
